“And” between values parts separate entries of the source, which are not always exact repeats. Equal values may be shown once. The source made the active and inactive calls. Rule for the calls: active = hit-call score of the fitted dose curve at least 0.9, where 1 is the maximum; inactive = score below 0.9.

Read-out in the test: Interleukin-1 alpha (IL1a), IL1A (gene 3552)
The test is described as follows: BSK_KF3CT_IL1a: BioMAP Diversity Plus: KF3CT Assay for Interleukin-1 alpha (IL1a) Biomarker Activity (AID 2283070). The settings on record: primary human keratinocytes with fibroblasts; actives raise or lower the signal. The method, then: BSK_KF3CT is a cell-based, multiplexed-readout assay that uses keratinocytes and foreskin fibroblasts, a human skin primary cell co-culture, with measurements taken at 24 hours after chemical dosing in a 96-well plate.BSK_KF3CT_IL1a is an assay component measured in the BSK_KF3CT assay. It measures IL-1a antibody related to regulation of gene expression using ELISA technology.Data from the assay component BSK_KF3CT_IL1a was analyzed into 1 assay endpoint. This assay endpoint, BSK_KF3CT_IL1a, was analyzed with bidirectional fitting relative to DMSO as the negative control and baseline of activity. Using a type of binding reporter, gain or loss-of-signal activity can be used to understand changes in the signaling as they relate to the gene IL1A. Furthermore, this assay endpoint can be referred to as a primary readout, because this assay has produced multiple assay endpoints where this one serves a signaling function. To generalize the intended target to other relatable targets, this assay endpoint is annotated to the cytokine intended target family, where the subfamily is interleukins.
The levels of cell surface (or secreted, indicated by the prefix "s") biomarker endpoints were measured by ELISA. Overt cytotoxicity to cells in confluent adherent cultures (all systems other than the BT system) was assessed by measuring total protein levels using sulforhodamine B (SRB) staining in parallel cultures at the time of biomarker measurements, indicated as SRB endpoints. For proliferation assays for adherent cell types, individual cell types are cultured at sub-confluence and relative cell numbers quantified by SRB staining at time points optimized for each system (48 h: 3C and CASM3C systems; 72 h: BT and HDF3CGF systems; 96 h: SAg system). SRB was performed by staining cells with 0.1% SRB after fixation with 10% TCA and reading wells at 560 nm.Viability and proliferation of PBMC (T cells) was quantified by Alamar Blue reduction for the SAg and BT systems. For PBMC viability (referred to as PBMC Cytotoxicity within the assay endpoint names), cells were plated (75,000/well in a 96-well plate) and then chemical samples added for 1 h before addition of activators, SEB and TSST-1 (20 ng/mL final concentration each). Cells were incubated for 90 h. Then, Alamar Blue (20 uL/well) (Invitrogen, Cat DAL1100) was added for 6 h, and the plates were read with a fluorescence microplate reader at 546/580 nm (excitation/emission). For PBMC proliferation, cells were plated and activated as above but incubated for only 16 h prior to addition of Alamar Blue. Plates were read after 6 h.
Turning to `CCN(CC)c1ccc2c(C)cc(=O)oc2c1`, the result was inactive.

With `C=CC(F)(F)C(F)(F)C(F)(F)C(F)(F)C(F)(F)C(F)(F)C(F)(F)C(F)(F)F`, the outcome was inactive.

Turning to `CC(CCl)OP(=O)(OC(C)CCl)OC(C)CCl` (stereo not given), the result was inactive.

Regarding `FC(F)(F)C(F)(F)C(F)(F)C(F)(F)C(F)(F)C(F)(F)C(F)(F)Br`, the outcome was inactive.

For `O=C(O)C=C(C(F)(F)F)C(F)(F)F`, the result was inactive.

Consider `CCCCCCC(C)OC(=O)CCCCC(=O)OC(C)CCCCCC` (stereo not given), for which the outcome was inactive.

As to `O=C(O)C(F)(F)C(F)(F)C(F)(F)C(F)(F)C(F)(F)C(F)(F)C(F)(F)C(F)(F)C(F)(F)C(F)F`, the AC50 was 48.7 µM (active) and 46.1 µM (active).

Regarding `FC(F)(I)C(F)(F)C(F)(F)C(F)(F)I`, the AC50 is 53.2 µM (active) and 47.2 µM (active) and 47.7 µM (active).

In the case of `O=C(CC(=O)C(F)(F)C(F)(F)F)C(F)(F)F`, the outcome was inactive.

Turning to `O=P(O)(O)OCCC(F)(F)C(F)(F)C(F)(F)C(F)(F)C(F)(F)C(F)(F)F`, the result was inactive.

`CCCCCCCOC(=O)c1ccccc1C(=O)OCCCCCCC`: the outcome was inactive.

As for `N=C(N)C(F)(F)C(F)(F)C(F)(F)C(F)(F)C(F)(F)C(F)(F)C(F)(F)F`, the outcome was inactive.

Turning to `FC(F)(F)C(F)(F)C(F)(F)C(F)(F)CCI`, the result was inactive.

Regarding `CC(C)(C)C(=O)CC(=O)C(F)(F)C(F)(F)C(F)(F)F`, the outcome was inactive.

On to `CCc1ccc(C(c2ccc(CC)cc2)C(Cl)Cl)cc1`, for which the AC50 was 20 µM (active).

Consider `FC(F)(F)C(F)(F)C(F)(F)C(F)(F)C(F)(F)C(F)(F)C(F)(F)C(F)(F)CCS`, for which the result was inactive.

As for `Oc1ccc(Nc2ccccc2)cc1`, the AC50 was 5.84 µM (active).

On to `CC(=O)Nc1ccc(N=Nc2cc(C)ccc2O)cc1`, for which the AC50 is 20 µM (active).

In the case of `O[Si](c1ccccc1)(c1ccccc1)c1ccccc1`, the result was inactive.

Consider `FC(F)(Br)C(F)(F)C(F)(F)C(F)(F)C(F)(F)C(F)(F)Br`, for which the outcome was inactive.

Take `FC1CC(F)(F)C(F)(F)C1(F)F` (stereo not given): the outcome was inactive.

As to `NC(=O)C(F)(F)C(F)(F)C(F)(F)C(F)(F)F`, the outcome was inactive.

For the compound `O=C(O)C(F)(OC(F)(F)C(F)(OC(F)(F)C(F)(OC(F)(F)C(F)(F)C(F)(F)F)C(F)(F)F)C(F)(F)F)C(F)(F)F` (stereo not given), the result was inactive.

For `C=CC(=O)OCC(F)(F)C(F)(F)C(F)(F)C(F)(F)C(F)(F)C(F)(F)C(F)(F)F`, the result was inactive.

`OCCCC(F)(F)C(F)(F)C(F)(F)F`: the result was inactive.

Turning to `CCCCCCCCCCCCCCCC[N+](C)(C)Cc1ccccc1`, the AC50 was 3.72 µM (active).

Consider `C=C(C)C(=O)OCC(F)(F)C(F)(F)C(F)(F)C(F)(F)C(F)(F)C(F)(F)C(F)(F)F`, for which the outcome was inactive.

On to `O=C(O)C(F)(F)C(F)(F)C(F)(F)C(F)(F)F`, for which the outcome was inactive.

With `C=CC/C=C/C/C=C/C/C=C/C`, the outcome was inactive.

In the case of `C=CC(=O)OCC(F)(F)C(F)(F)C(F)(F)C(F)(F)COC(=O)C=C`, the AC50 is 18.6 µM (active) and 48.2 µM (active).

In the case of `O=S(=O)(OCC(F)F)C(F)(F)F`, the outcome was inactive.

Take `O=S(=O)(O)C(F)(F)C(F)(F)C(F)(F)C(F)(F)C(F)(F)C(F)(F)C(F)(F)F`: the outcome was inactive.

As to `FC(F)(F)C(F)(F)C(F)(F)N(C(F)(F)C(F)(F)C(F)(F)F)C(F)(F)C(F)(F)C(F)(F)F`, the outcome was inactive.

`O=C(O)C(F)(F)C(F)(F)C(F)(F)C(F)(F)C(F)(F)C(F)(F)C(F)(F)C(F)(F)C(F)(F)C(F)(F)C(F)(F)C(F)(F)F`: the AC50 was 4.28 µM (active) and 3.91 µM (active).

Consider `OCC(F)(F)C(F)(F)C(F)(F)C(F)(F)C(F)(F)C(F)(F)F`, for which the result was inactive.

With `O=C(O)C(F)(F)C(F)(F)C(F)(F)F`, the result was inactive.

Turning to `O=C(O)C(F)(F)C(F)(F)OC(F)(F)F`, the result was inactive.

Turning to `Nc1ccc([N+](=O)[O-])cc1O`, the outcome was inactive.

Regarding `FC(F)(F)C(F)(F)CNCC(F)(F)C(F)(F)F`, the outcome was inactive.

On to `C#C[C@]1(O)CC[C@H]2[C@@H]3CCc4cc(OC)ccc4[C@H]3CC[C@@]21C`, for which the AC50 was 3.97 µM (active).

The values are drawn from PubChem BioAssay (EPA / NIEHS).
